# PubChem BioAssay AID1578 (Sanford-Burnham Center for Chemical Genomics, 2009)
# The campaign covered roughly 290,000 compounds. About 3,000 (1%) were called active. Only a selection was taken, and actives are over-represented in it overall. Values without a mark were called inactive. Rule as the data show it: active = inhibition mostly above about 36% (no sharp cut-off); inactive = mostly below about 34%.
# Assay: NOD1 signaling inhibitors, primary screen, cell-based, luminescence, uHTS (AID 1578);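 also: HEK-293T reporter cells stimulated with the NOD1 agonist gamma-tri-DAP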
# Conditions: NOD1-driven NF-kB luciferase reporter cells, at 4 µM, active compounds read high
row,SMILES,inhibition
1,COc1ccccc1C(=O)NNC(=O)C1CCCO1 (stereo not given),-10.6%
2,CC(C)(C)NC(=O)CSc1nc2scc(-c3ccccc3)c2c(=O)[nH]1,25.7%
3,NC(=O)c1cc(-c2csc(NCCc3ccccc3)n2)ccc1O,-52.8%
4,Cn1c(=O)n(C)c2cc(NC(=O)c3ccccc3NS(C)(=O)=O)ccc21,44.4%
5,O=C(Nc1ccc(NC(=O)c2ccc(Cl)c(S(=O)(=O)N3CCOCC3)c2)cc1)c1ccccc1,-18.3%
6,O=C(c1ccc(S(=O)(=O)Cc2cc(F)ccc2F)c([N+](=O)[O-])c1)N1CCCC1,5%
7,CC(=O)Nc1ccc(NC(=O)c2nc(S(=O)(=O)Cc3ccccc3)ncc2Cl)cc1,11.7%
8,Cc1ccc(CNc2nc(Cl)c(C#N)s2)cc1,63.4% (active)
9,C(=N\n1cnnc1)/c1cccc2ccccc12,7.2%
10,CCOc1ccc(C(=O)c2ccccc2C(=O)O)cc1OCC,-35.3%
11,O=C(CN1CCCCCC1)NCc1ccccc1,-25.9%
12,COc1ccc(C2N3CC4(C)CN2CC(C)(C3)C4=O)cc1OC (stereo not given),-7.8%
13,COc1ccc(NC(=S)Nc2ccccn2)cc1,6.6%
14,Cc1cc(Br)c(S(=O)(=O)NCc2ccncc2)cc1C,26%
15,COc1cc(/C=N/NC(=O)c2cnn3c(C)cc(-c4ccccc4)nc23)ccc1O,46.9%
16,COC(=O)N[C@H](CC(C)=O)c1cccc(C(F)(F)F)c1,-18.1%
17,N#C/C(=C\c1ccc(Sc2nc3ccccc3[nH]2)o1)c1ccccc1,65.2%
18,Cc1ccc(NS(=O)(=O)c2ccc(-c3cnc(C4CC4)o3)cc2)cc1,37.3%
19,Cc1ccc(C(=O)N(CC(=O)NC2CCCCC2)c2ccccc2F)s1,-27%
20,COc1cccc(NC(=O)C2CCN(S(C)(=O)=O)CC2)c1,-30.4%
21,CCOC(=O)C1=C(C(F)(F)F)Nc2ncnn2C1c1cc(OC)ccc1OC (stereo not given),10.8%
22,N#CCSc1n[nH]c2nc3c(c(=O)n12)C1(CCCC1)Cc1ccccc1-3,16.8%
23,Nc1ccc(-c2cc3ccccc3oc2=O)cc1,63.5% (active)
24,COc1cccc(C(=O)N/N=C/C(Br)=C/c2ccccc2)c1,63.6% (active)
25,O=C1OCCC1Sc1nnc(-c2ccc(Br)cc2)o1 (stereo not given),-16%

row,SMILES,inhibition
1,COc1ccc(C(=O)N/N=C/C(Br)=C/c2ccccc2)cc1,26.8%
2,COc1ccc(-c2cc(NCCc3ccncc3)n3ncnc3n2)cc1,2.6%
3,Cn1nnnc1SCCNCc1ccncc1,-3.9%
4,Cc1ccc(-c2nc3ccc(Cl)cc3c(=O)n2O)cc1,1.3%
5,Cc1cc(C)c(C)c(S(=O)(=O)N2CCCCC2C(=O)O)c1C (stereo not given),0.3%
6,C=CCC1(CC=C)CCCN1C(=O)c1cc(COc2ccc(F)c(F)c2)on1,-18.8%
7,O=C1[C@H]2[C@@H](c3ccc(Cl)cc3)N3C(=O)N(c4cccc(Br)c4)C(=O)[C@@]3(Cc3ccc(Cl)cc3)[C@H]2C(=O)N1C1CCCCC1,45.6% (active)
8,Cc1ccc(C)c(N2CCN(C(=O)c3ccc4nc(-c5ccco5)c(-c5ccco5)nc4c3)CC2)c1,-1.9%
9,O=C(CNC(=O)Cn1ccc2ccccc2c1=O)NCCCN1CCN(c2cccc(Cl)c2)CC1,9.9%
10,CCN(C(=O)COC(=O)c1cccnc1Nc1ccccc1F)C1CCS(=O)(=O)C1 (stereo not given),-22.9%
11,O=C(NC1CC1)C1CCN(C2CCN(C(=O)/C=C/c3cccc(F)c3F)CC2)CC1,-10.9%
12,C=CCc1ccc(O)c(-c2ccc(O)c(CC=C)c2)c1,-6.9%
13,CC[C@@]12C(=O)N(c3cccc(Br)c3)C(=O)N1[C@H](c1ccc(Cl)cc1)[C@@H]1C(=O)N(C3CCCCC3)C(=O)[C@@H]12,10.3%
14,COc1ccc(CCNC(=O)c2cc3sccc3n2C)cc1OC,5.4%
15,CC(=O)c1cccc(NC(=O)Cn2c(=O)oc3cc(S(=O)(=O)N4CCCC4)ccc32)c1,-4.9%
16,COc1ccc(CN(C)C(=O)c2ccc(COc3ccccc3)cc2)c(OC)c1,-11.1%
17,Cc1ccc2c(c1)cc(CN(Cc1cccnc1)C(=O)c1ccccc1)c1nnnn12,-33.2%
18,Cc1cccc(C(=O)N=c2sccn2C)c1[N+](=O)[O-],-69.7%
19,O=C(CSc1nnnn1-c1ccccc1)CC(=O)Nc1ccc(Cl)cc1,73.1% (active)
20,O=C(/C=C/c1ccccc1Cl)NCCc1ccc(F)cc1,-61.3%
21,CCN(CC(=O)Nc1ccc(NC(C)=O)cc1)C(=O)/C=C/c1cn(-c2ccccc2)nc1-c1ccc(C)cc1,15.8%
22,O=C(CC1C(=O)NCCN1Cc1ccc(-c2ccccc2)cc1)NCCCn1ccnc1 (stereo not given),-4.4%
23,Cc1cccc(/N=C/c2c(C)[nH]n(-c3ccccc3)c2=O)n1,-8.3%
24,COCCn1c(C)cc(C2=NNC(=Nc3ccccc3F)SC2)c1C,65.1% (active)
25,CN1CCN(C(=O)c2ccc(CSc3ccc(Cl)cc3)cc2)CC1,-13.5%

row,SMILES,inhibition
1,Cc1ccc(C)c(CN2CCC(CNC(=O)Nc3cccc(Cl)c3C)CC2)c1,2.1%
2,Fc1ccc(CSc2nnc3ccccn23)c(Cl)c1,-35.7%
3,CC1=C(C(=O)OCc2ccccc2)C(c2ccccc2Cl)NC(=O)N1CCCCCC(=O)O (stereo not given),68.6% (active)
4,CC(=O)Nc1ccc(NC(=O)c2cc(=O)c3cc(C)c(C)cc3o2)cc1,-7.3%
5,N#CC(C#N)=C1C=CC=CN1/C(=C\c1ccco1)C(=O)c1ccc(Br)cc1,-10.9%
6,O=C(NNC1=Nc2ccccc2SC1)c1ccc(Cl)cc1,78.1% (active)
7,N#C/C(=C\C=C\c1ccccc1)C(=O)NCc1cccnc1,68.7% (active)
8,CC(=O)CSc1ccc(-c2nc3cc(C)c(C)cc3[nH]2)cn1,58.4% (active)
9,Cc1ccc(/C=C/C(=O)c2c(C)nc3ccccn23)cc1,-11.3%
10,CCNS(=O)(=O)c1ccc(CCC(=O)Nc2cc(Cl)ccc2Oc2ccccc2)cc1,34%
11,Cc1ccc(S(=O)(=O)N(CC(=O)Nc2cccnc2)c2cccc([N+](=O)[O-])c2)cc1,-14.2%
12,CCOC(=O)C1=C(SCC)c2cc3c(n2C1=O)CCCC3,-36.8%
13,Cc1cc(C)cc(NC(=O)C[n+]2ccccc2)c1,45.4%
14,COc1ccc(C2C(C#N)=C(N)Oc3n[nH]c(C)c32)cc1Cn1nc(C)c([N+](=O)[O-])c1C (stereo not given),-12.1%
15,O=C(Nc1ccccc1)Nc1ncc([N+](=O)[O-])s1,-0.5%
16,CC1(C)C2C(Cl)(Cl)C2(C)c2ccccc2N1C=O (stereo not given),-3.3%
17,COc1ccc(OCCC(=O)N2CCOCC2)cc1,-24%
18,O=c1c2c(nc3cc(-c4ccccc4)[nH]n13)CCC2,-31.8%
19,Oc1c(Br)cc(C=Nc2ccc3nc(-c4ccccc4)[nH]c3c2)c(O)c1Br,33.9%
20,CN(C(=O)c1ccccc1C(=O)OCC(=O)NC(=O)NC(C)(C)C)C1CCCCC1,-11.4%
21,CC(C)N1CCN(Cc2nc(-c3ccccc3)cs2)CC1CCO (stereo not given),-44.6%
22,NC(N)=NC(=S)Nc1ccc(Cl)cc1,-15.3%
23,Cn1c(N)c(C(=O)Nc2c(Cl)cccc2Cl)sc1=S,-11.3%
24,COc1ccc(Nc2ncc(C(=O)N3CCN(c4ccccc4OC)CC3)c3ccccc23)cc1,52.5%
25,C#CCOn1c(-n2nc(C)cc2C)nc2ccccc2c1=O,2.3%

row,SMILES,inhibition
1,CCOC(=O)N/N=C/c1cn(CCCOc2ccc(C)cc2)c2ccccc12,31.1%
2,CC(=O)c1c(C)[nH]c(C(=O)OCC(=O)NCCc2ccc(F)cc2)c1C,-0.8%
3,O=C(Cn1[nH]c(=O)c2ccccc2c1=O)Nc1cccc(S(=O)(=O)N2CCCCCC2)c1,55% (active)
4,COc1ccc(C(=O)NC(=S)Nc2ccc(CN3CCOCC3)cc2)cc1,-0.3%
5,CSCC[C@H](N)C(=O)NCC1CCC(C(=O)Nc2ccc3c(c2)OCO3)CC1 (stereo not given in full),-1.6%
6,COc1ccc(C(=O)N/C(=C/c2cccs2)c2nc3ccccc3[nH]2)cc1OC,-5.7%
7,Cc1ccc(CNC(=O)CCS(=O)(=O)c2cc3c(cc2Cl)NC(=O)CO3)o1,-10.7%
8,CC(C)C[C@@H](N)c1nnc(SCC(=O)c2ccc(Cl)cc2)o1,-21.8%
9,COc1ccc2c(=O)c(Oc3ccc(C(=O)O)cc3)c(C(F)(F)F)oc2c1,47.7% (active)
10,O=C(CSc1ccc(-c2ccccn2)nn1)NCc1ccc(F)cc1,-16.2%
11,Cc1cc(=O)oc(C)c1C(=O)OCC(=O)c1ccc(Cl)c(Cl)c1,-32.3%
12,N#CCCN(C(=O)COc1ccc(Cl)cc1Cl)c1ccccc1,-24.1%
13,C=CCn1c(COc2ccccc2)nnc1SC(C)C(=O)N/N=C/c1cc(Cl)ccc1O (stereo not given),2%
14,CC1C(=O)N(Cc2ccc(F)cc2)c2ccccc2N1C(=O)c1c(F)cccc1F (stereo not given),43.5% (active)
15,O=C(N/N=C/c1ccc2c(c1)OCO2)c1ccc2c(c1)OCO2,-42.6%
16,O=C1NN(c2ccccc2)C(=O)/C1=C/c1ccc(-c2ccc(C(=O)O)cc2)o1,-32%
17,Cc1cccc(NS(=O)(=O)c2ccc(NC(=O)N3CCCCC3)cc2)c1,22.5%
18,Cc1ccc(CCNS(=O)(=O)c2ccc3c(c2)NC(=O)CCS3)cc1,-8.7%
19,Cc1[nH]c2ccccc2c1C(=O)/C=C\c1ccccc1Cl,-16.5%
20,Brc1cc(Br)c2nc3c(cc2c1)CCC3,-13.3%
21,Cc1noc(C)c1S(=O)(=O)N1CCCC(C(=O)NCCc2ccccc2)C1 (stereo not given),-28.4%
22,Brc1ccc(-c2nc(-c3ccncc3)no2)cc1,-20.7%
23,c1ccc(CCSc2ncnc3nc[nH]c23)cc1,-1.6%
24,COC(Cn1c(-c2cccc(S(=O)(=O)N(C)C)c2)n[nH]c1=S)OC,-34.1%
25,CCNc1nc(Oc2ccc(C(=O)OC)cc2)nc(N(C)C)n1,-15.3%
